Source: PubChem
ID4 binder: binds human ID4 protein on microarray | P47928 | small molecule microarray, Flag-ID4 binding, fluorescence F/B | calls only | 31,000 tested, 1.2% active; call rule not given here;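 further: a binder raises fluorescence above local background on the spot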
Target sequence (P47928 whole entry, looked up): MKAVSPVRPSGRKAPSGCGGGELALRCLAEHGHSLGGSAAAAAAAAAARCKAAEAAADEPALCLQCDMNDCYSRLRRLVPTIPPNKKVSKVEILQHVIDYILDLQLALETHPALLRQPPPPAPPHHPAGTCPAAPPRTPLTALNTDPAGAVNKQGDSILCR
STK33 kin inh: inhibitors of human STK33 kinase. Q9BYT3. ADP-Glo luminescence, MBP substrate. inhibition, % at 12.5 µM. 27,000 tested, 0.44% active. AID 2322; in the data active means inhibition above about 20%
The depositor's hits bear a star; i = inactive; . = no result given; + = active, no number. An excerpt weighted towards active compounds, which were near 1.1% of everything screened.

SMILES	ID4 binder	STK33 kin inh
COc1cccc(CNc2nc3nc(C)c(Cc4ccccc4)c(=O)n3[nH]2)c1	+	0
COc1ccc(NC(=O)CN(c2ccc(Cl)cc2Cl)S(C)(=O)=O)cc1	i	-1
NCCCCCNC(=O)[C@H]1C[C@H]2C(=O)N3CCC[C@H]3C(=O)N2[C@H]1c1cccc(OCCO)c1	.	-2
CC(C)[C@H](N)C(=O)N[C@@H](Cc1c[nH]c2ccccc12)C(=O)O	.	3
C[C@@H]1CN([C@H](C)CO)C(=O)c2cc(NS(C)(=O)=O)ccc2O[C@H]1CN(C)C(=O)Nc1ccccc1	i	.
C[C@H]1CN([C@@H](C)CO)C(=O)c2cccc(NC(=O)c3cnccn3)c2O[C@@H]1CN(C)C(=O)Nc1ccccc1	+	.
CC(NC(=O)/C=C/C(=O)O)C(=O)NC(C(=O)NC(Cc1c[nH]c2ccccc12)C(=O)O)C(C)c1c[nH]c2ccccc12 (configuration not stated)	i	150*
COc1ccc([Si](C)(C)[C@H]2[C@H](CCn3cc(CCO)nn3)O[C@@]3(C(=O)N(Cc4ccc(N5CCC5=O)cc4)c4ccccc43)[C@@H]2C)cc1	i	19
C[C@H]1CN([C@@H](C)CO)C(=O)c2cc(-c3ccncc3)cnc2O[C@@H]1CN(C)C	+	.
O=C(Nc1ccc(S(=O)(=O)NCC2CCCO2)cc1)C1CCCO1 (configuration not stated)	i	0
C[C@@H]1CN([C@@H](C)CO)C(=O)c2cc(-c3cccc(C(=O)N(C)C)c3)cnc2O[C@@H]1CN(C)C	i	.
Cc1ccc(S(=O)(=O)N2CCN(Cc3ccc(OCCO)cc3)CC2)cc1	i	-1
Cn1c(NCCCN)nc2c1c(=O)n(Cc1ccccc1Cl)c(=O)n2C	+	-1
O=C1O[C@H](c2ccccc2)[C@H](c2ccccc2)N2[C@H]1[C@@H](C(=O)N1CCCCCCC1)[C@]1(C(=O)Nc3ccc(C#CC4=CCCCC4)cc31)[C@H]2c1ccccc1OCCO	i	22*
Cn1c2ccccc2c2nnc(SCCN3CCCCC3)nc21	+	1
CNC[C@H]1Oc2ccc(NS(=O)(=O)c3cccs3)cc2CC(=O)N([C@H](C)CO)C[C@@H]1C	+	.
O=C1C=CC(=O)c2c(O)c(Cl)c(Cl)c(O)c21	.	22*
Cc1ccc(C(=O)Nc2cccc(OC(=O)c3cc(S(=O)(=O)N4CCCCC4)ccc3Cl)c2)cc1	+	0
CC(CCC(=O)NCC(=O)O)C1CCC2C3CCC4CC(O)CCC4(C)C3CC(O)C12C (configuration not stated)	i	.
O=C1NCc2c1c1c3ccccc3[nH]c1c1[nH]c3ccccc3c21	.	64*
Cc1ccc(-c2cnc3c(c2)C(=O)N([C@@H](C)CO)C[C@H](C)[C@@H](CN(C)C)O3)cc1	i	.
COc1cc(-c2nc3sc4c(c3c(=O)[nH]2)CCCC4)cc(Br)c1OCC(=O)O	+	5
C[C@@H]1CN([C@@H](C)CO)C(=O)c2cc(NC(=O)c3ccncc3)ccc2O[C@H]1CN(C)C(=O)NC1CCCCC1	i	.
C[C@H]1CN([C@@H](C)CO)C(=O)Cc2cc(NS(=O)(=O)c3ccc(Cl)cc3)ccc2O[C@@H]1CN(C)Cc1ccccc1	.	-4
CCOc1ccccc1C(=O)Nc1ccc(S(=O)(=O)Nc2ccccn2)cc1	i	24*
SMILES	ID4 binder	STK33 kin inh
C[C@H]1CN([C@@H](C)CO)C(=O)CCCn2nncc2CO[C@H]1CN(C)S(C)(=O)=O	.	-1
COC(=O)c1c(C)nn(C(=O)c2ccc(C)cc2)c1-c1cc(C)on1	i	.
COCCOC(=O)N1C(=O)[C@@]2(c3cc(C#Cc4ccc(OC)cc4)ccc31)[C@H](c1ccccc1OCCO)N1[C@H](c3ccccc3)[C@H](c3ccccc3)OC(=O)[C@H]1[C@@H]2C(N)=O	.	1
O=C(NCc1ccc(F)cc1)[C@H]1C[C@H]2C(=O)N3CCC[C@H]3C(=O)N2[C@H]1c1cccc(OCCO)c1	+	1
Cc1cc(C)nc(SCC(=O)Nc2cccc(C(=O)O)c2)n1	+	-1
O=C(O)c1ccc2c3c1cccc3c(=O)n1c3ccccc3nc21	.	70*
COc1ccc(C)cc1NC(=O)CN(c1cccc2ccccc12)S(C)(=O)=O	i	-2
O=C(NCc1ccc(F)cc1)[C@@H]1C[C@@H]2C(=O)N3CCC[C@H]3C(=O)N2[C@@H]1c1cccc(OCCO)c1	i	-6
C[C@@H]1CN([C@@H](C)CO)C(=O)c2cccc(NC(=O)c3cnccn3)c2O[C@@H]1CN(C)C(=O)Nc1ccccc1	i	.
O=C(CSc1ccccc1C(=O)O)Nc1ccnc2ccccc12	i	3
COC(=O)c1cc(O)c(C(=O)c2c(O)cccc2C(=O)O)c(O)c1	i	94*
COc1ccc(NC(=O)CSc2nnc(-c3ccco3)n2-c2ccccc2)cc1	i	-5
O=C(/C=C/c1ccc(O)cc1)NCCc1ccc(O)cc1	.	3
CCOc1ccc(NC(=O)C2CC=CCC2C(=O)O)cc1 (configuration not stated)	i	5
COc1ccc(NC(=O)Nc2cccc3c2O[C@H](CN(C)S(=O)(=O)c2ccc(Cl)cc2)[C@H](C)CN([C@@H](C)CO)C3=O)cc1	+	.
c1ccc2c(c1)[nH]c1nc(SCCN3CCCCC3)nnc12	i	2
O=C1O[C@H](c2ccccc2)[C@H](c2ccccc2)N2[C@H]1[C@@H](C(=O)N1CCN(c3ncccn3)CC1)[C@]1(C(=O)Nc3ccc(C#CC4=CCCCC4)cc31)[C@H]2c1ccccc1OCCO	i	8
COc1cc(C)c2c(c1C=O)Oc1c(c(C)c(O)c3c1C(O)OC3=O)OC2=O (configuration not stated)	i	15
Cc1ccc2c(C(=O)Nc3sc4c(c3C(N)=O)CCCCC4)cc(-c3ccccn3)nc2c1C	+	6
Cc1nc(SCC(=O)Nc2cccc(C(=O)O)c2)[nH]c(=O)c1C	i	0
CC(C)C[C@@H]1NC(=O)[C@@H]2C[C@H](C(=O)NCCCCCCN(C)C)[C@H](c3ccc(O)cc3)N2C1=O	i	2
COC(=O)c1cccc(O)c1C(=O)c1c(O)cc(C)cc1O	i	-10
N#Cc1ccccc1CSc1ncn[nH]1	i	-4
CCCN(C)C[C@@H]1Oc2ncc(-c3cccc(C(=O)N(C)C)c3)cc2C(=O)N([C@@H](C)CO)C[C@H]1C	+	.
C[C@H](CO)N1C[C@H](C)[C@@H](CN(C)C(=O)Nc2cccc3ccccc23)OCc2cn(nn2)CCCC1=O	i	0
C[C@@H]1CN([C@@H](C)CO)C(=O)c2cc(NC(=O)Cn3cnnn3)ccc2O[C@H]1CN(C)C(=O)Nc1cccc2ccccc12	i	.
C[C@@H]1CN([C@H](C)CO)C(=O)c2cc(-c3ccncc3)cnc2O[C@H]1CN(C)Cc1ccc(F)cc1	i	.
NCCCCCCNC(=O)[C@H]1C[C@H]2C(=O)N[C@@H](Cc3ccccc3)C(=O)N2[C@H]1c1cccc(OCCO)c1	+	-10
